Compound activity: PubChem BioAssay, National Center for Advancing Translational Sciences (NCATS)
Most compounds without a hit are left out; they make up all but 10% or so of the library.
Six1-Eya2 blk = inhibitors of human Six1/Eya2 interaction; AlphaScreen GST-Six1/His-Eya2 binding, biochemical; stronger effect = lower value; 0.56% of 360,000 active; activity change, % (no concentration beside the values); in the data active = activity change below about -65%; inconclusive = mostly about -30% to -63%; also: % is scaled to controls: 0 for no effect and ±100 for the full control effect
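GST-Six1 + His-Eya2 (5X stock: 250/500 nM); Tris pH 8.0, 300 mM NaCl, 0.05% BSA, 0.02% Tween 20; GSH donor/Ni acceptor beads; 1 h 37 °C dark; AlphaScreen readout.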
JMJD2A Tudor = JMJD2A Tudor domain (human) inhibition; AlphaScreen JMJD2A-Tudor / H3K4me3 peptide binding; Potency, µM (highest dose often 114 µM), without a hit: top-dose activity change, negative = inhibition, hits mostly inhibitors; O75164; 4.4% of 390,000 active; also: potency is read from the fitted curve at half-maximal effect; % is scaled to controls: 0 for no effect and ±100 for the full control effect; nearly all actives have a fitted effect of over 50% in size
CtBP-E1A blk = inhibitors of CtBP/E1A interaction | activity change, % (test concentration not listed) | 0.49% of 340,000 active | AlphaScreen GST-E1A/His-CtBP binding, 1536-well; stronger effect = lower value; in the data active = activity change below about -65%; inconclusive = mostly about -30% to -63%; also: % is scaled to controls: 0 for no effect and ±100 for the full control effect
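In 5 uL wells, 23 nL compound meets equimolar GST-E1A and His-CtBP (5X stock 125 nM each) for 2 h, 37 °C. Beads (5X, 50 ug/mL) then 1 h, 37 °C, dark.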
BAZ2B block = inhibitors of human BAZ2B bromodomain; Q9UIF8; AlphaScreen BAZ2B-H3K14Ac peptide displacement; Potency, µM (series often up to 114 µM), without a hit: top-dose activity change, negative = inhibition, usual class: inhibitors; 4.4% of 360,000 active; AID 504333; also: potency is read from the fitted curve at half-maximal effect; % is scaled to controls: 0 for no effect and ±100 for the full control effect; nearly all actives have a fitted effect of over 60% in size
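In this displacement format the biotinylated H3(5-23) peptide acetylated at Lys14 serves as ligand at 50 nM, with BAZ2B at 50 nM in PBS pH 7.4 containing 0.01% Tween-20. Donor and acceptor beads are 10 ug/mL final.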
HP1b binding inh = inhibitors of HP1-beta chromodomain binding to methylated histone tails. Potency, µM (series often up to 114 µM), for inactives: at the top dose activity change, negative = inhibition, hits mostly inhibitors. 0.56% of 390,000 active. AlphaScreen HP1-beta / biotin-H3K9me3 peptide binding; also: potency is read from the fitted curve at half-maximal effect; nearly all actives have a fitted effect of over 70% in size
Target sequence (P83916 whole entry, looked up): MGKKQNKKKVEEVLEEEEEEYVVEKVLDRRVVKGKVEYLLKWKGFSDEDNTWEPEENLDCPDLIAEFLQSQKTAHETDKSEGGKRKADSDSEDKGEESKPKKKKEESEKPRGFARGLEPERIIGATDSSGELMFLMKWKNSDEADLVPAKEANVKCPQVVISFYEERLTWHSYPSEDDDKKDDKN
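Compound inhibition of the preformed complex between 50 nM HP1-beta and 50 nM biotinylated H3K9me3 peptide was read by AlphaScreen. Buffer was PBS pH 7.4 with 0.01% Tween-20. Incubations ran 30 min at room temperature, with 10 ug/mL donor/acceptor beads.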
G9a block = blocks human histone lysine methyltransferase G9a | 8.8% of 350,000 active | AID 504332 | Potency, µM (top dose mostly 102 µM), for inactives: at the top dose activity, negative = inhibition, hits mostly inhibitors | G9a H3K9 monomethylation, AlphaScreen, 2 h; also: potency is read from the fitted curve at half-maximal effect; % is scaled to controls: 0 for no effect and ±100 for the full control effect; nearly all actives have a fitted effect of over 75% in size
Target sequence (Q96KQ7 913-1193 limits assumed): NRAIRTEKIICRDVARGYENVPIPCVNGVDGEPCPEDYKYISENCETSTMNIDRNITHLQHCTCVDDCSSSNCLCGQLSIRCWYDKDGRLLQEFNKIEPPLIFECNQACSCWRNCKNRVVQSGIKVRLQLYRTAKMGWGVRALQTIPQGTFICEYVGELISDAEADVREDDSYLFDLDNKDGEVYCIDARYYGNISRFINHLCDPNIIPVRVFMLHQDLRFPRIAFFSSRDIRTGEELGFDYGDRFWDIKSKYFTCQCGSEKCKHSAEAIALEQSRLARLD
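G9a (20 nM) preincubated 15 min RT with compounds, then 500 nM biotinylated H3K9 peptide and 20 uM SAM added; 2 h RT reaction. Monomethyl-H3K9 product detected by AlphaScreen with anti-H3K9me1 antibody, streptavidin donor and anti-rabbit IgG acceptor beads.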
Active calls of the source: *; u = inconclusive; x = not tested or not shown; [ ] = dose if it differs, or a comment. Unless noted, calls follow the shape of the dose curve; as a rule, active = well fitted inhibition curve with a large enough effect; inconclusive = small, poorly fitted or top-dose-only effect; inactive = no such curve, though single readings can be large or run the other way.

SMILES	Six1-Eya2 blk	JMJD2A Tudor	CtBP-E1A blk	BAZ2B block	HP1b binding inh	G9a block
COc1cccc(CNC(=O)c2c(C)oc3nc(C)nc(N4CCOCC4)c23)c1	x	-4%	x	10%[57.1 µM]	31%	-1%[59 µM]
CCCCOc1ccc(-c2csc(N)n2)cc1[N+](=O)[O-]	-24	-19%	-27	u	-11%	8.9µM*
NC(=O)N/N=C\c1cc(Br)ccc1O	-18	-15%	0	5%	22%	4%[59 µM]
NC(=O)c1ccc(NC(=O)COC(=O)c2ccc(Cl)nc2)cc1	-5	-3%	-8	1%	24%	7.9µM*
CCOC(=O)CN1C(=O)N[C@H](c2ccc(Br)cc2)C(C(C)=O)=C1C	0	-28%	5	-24%	25%	45µM*
COc1cc(-c2cc3nc(NC4CCCCC4)ccn3n2)cc(OC)c1OC	-11	x	-7	x	x	x
COC(=O)c1cnc(NCc2ccc(F)cc2)c2ccccc12	x	21%	x	76%	64%[57 µM]	57%[59 µM]
CCc1ccc(OCCOCC(O)CNC(C)CC)cc1 (stereo not given)	-1	-5%	-2	-4%	36%	u
CCCN1C(=O)/C(=C2\SC(N3CCCCC3)=NC2=O)c2ccccc21	-18	40µM*	-7	16µM*	-70%	22µM*
CC(Oc1ccccc1)C(=O)Nc1cccc(-c2cn3cccnc3n2)c1 (stereo not given)	x	-13%	x	0%	19%[57 µM]	-2%[59 µM]
CCOC(=O)C1CCCN(S(=O)(=O)CCNC(=O)c2cccc(OC)c2)C1 (stereo not given)	2	-32%	1	-7%	34%	11µM*
Cc1ccc(S(=O)(=O)c2nc(S(C)(=O)=O)sc2N(C)Cc2ccccc2)cc1	x	-19%	x	-19%	45%	-33%[59 µM]
NCCCC(=O)O	3	6%	3	26%	27%	2.8µM*
COc1ccccc1NS(=O)(=O)c1cc(C(=O)NCc2ccco2)ccc1C	-2	50µM*	-3	-31%	7%	-42%[59 µM]
CCN(CCO)c1ccc(-n2c(N)c(C(=O)OC)c3nc4ccccc4nc32)cc1	-17	79µM*	-13	u	-6%	35µM*
CC(=O)c1cc(-c2ccccc2)n(CCC(=O)NCc2ccc(C)cc2)c1C	x	-10%	x	1%	32%	2%[59 µM]
COc1cc2ncnc(NCc3ccco3)c2cc1OC	-10	-26%	-22	-35%	20%	u
O=S(=O)(NCc1nc2cccnc2n1Cc1ccccc1Cl)c1ccc(F)c(Cl)c1	x	-18%	x	6%	20%[57 µM]	24%[59 µM]
Cc1ccccc1NS(=O)(=O)c1ccc2[nH]cc(C(=O)NC(C)c3ccccc3)c(=O)c2c1 (stereo not given)	x	u	x	u	-12%	-38%[59 µM]
COc1ccc(/C=C2\SC(=S)N(CC(=O)OCC(=O)Nc3cc(Cl)cc(Cl)c3)C2=O)cc1	-25	u	x	-38%	-4%	32µM*
Cc1ccc(C)c(-n2c(C)cc(/C=N/NC(=O)c3c(C)nc4cc(C)ccn34)c2C)c1	-21	40µM*	-1	-9%	-12%	u
O=c1c2cccnc2n(Cc2ccccc2F)c(=O)n1Cc1ccc(F)cc1	x	23%	x	41%	122%	83%[59 µM]
COc1cc(-c2nnc3sc(-c4ccco4)nn23)cc(OC)c1OC	-5	u	-11	5%	-11%	-37%[12.7 µM]
O=C(COc1ccccc1)NCC(=O)N/N=C/c1ccc(O)cc1O	-80*	-32%	-91*	-12%	9%	45%[59 µM]
O=S(=O)(c1ccc2c(c1)OCCO2)N1CCN(S(=O)(=O)c2cccc3cccnc23)CC1	x	-13%	x	x	x	x
COc1ccc(C(CC(=O)N2CCOCC2)c2c(OC)cc(OC)c3c(-c4ccccc4)cc(=O)oc23)cc1 (stereo not given)	-2	56µM*	-3	56µM*	9%	-17%[59 µM]
S=c1[nH]c2cc3ccccc3cc2[nH]1	-3	-23%	-8	-18%	1%	2.2µM*
